A short description of assay [1]: HepG2 liver cancer cell viability effects, profiling panel, resazurin fluorescence, 24 h, PK04 Diversity Set (AID 1172). Particulars: higher = more signal. A general note: Alamar Blue is a resazurin reagent that responds to reducing activity.
Assay [2] in a line: basal S. cerevisiae growth modulation, no modifier, primary screen, OD600, strain BY4716, 24 h, basal condition (AID 1173). Particulars: OD600, 24 h, higher = more signal, called active from +8 up or from −8 down.
Assay [3] in a line: MM1S myeloma cell viability, profiling panel, resazurin fluorescence, basal, 24 h, PK04 Diversity Set (AID 1174). Particulars: higher = more signal, called active from +8 up or from −8 down.
Assay [4] addresses Dihydroorotate dehydrogenase (quinone), mitochondrial (Plasmodium falciparum (isolate 3D7)) (UniProt Q08210). The experiment in a line: PfDHODH enzyme inhibitors, primary screen, biochemical, C-terminal His tag, absorbance 600 nm (AID 1175).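 Further: recombinant parasite enzyme with a five histidine tag at its C terminus.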 Particulars: DCIP absorbance 600 nm, higher = more signal, called active from +8 up or from −8 down.
The nature of assay [5]: P. aeruginosa biofilm formation inhibitors, primary screen, strain PAO1, LB-PBS medium, absorbance 600 nm (AID 1176). Particulars: P. aeruginosa PAO1 growth/biofilm, A600, 12 h; higher = more signal.
Assay [6] in a line: S. cerevisiae RM11-1a growth modifiers, primary screen, strain RM11-1a, OD600, basal, 24 h (AID 1177).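 Further: cultures grown under basal conditions with no added stressor.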 Particulars: OD600, 24 h, higher = more signal, called active from +8 up or from −8 down.
Assay [7] in a line: E. coli acrAB mutant growth effects, primary screen, E. coli filamentation inducers, strain DRC39, OD650, 24 h (AID 1178).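 Further: growth measured as culture turbidity by optical density at 650 nm.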 Particulars: higher = more signal, called active from +8 up or from −8 down.
The nature of assay [8]: E. coli acrAB mutant growth effects, primary screen, E. coli filamentation inducers, strain DRC39, OD650, 48 h (AID 1179).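 Further: screen aims at cell division blockers that make cells filament.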 As to conditions: E. coli DRC39 delta-acrAB growth, higher = more signal, called active from +8 up or from −8 down.
Assay [9] can be described thus: RPMI8226 myeloma cell viability, profiling panel, resazurin fluorescence, basal, 24 h, PK04 Diversity Set (AID 1180).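 Further: RPMI8826 multiple myeloma cell line at 5000 cells per well.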 As to conditions: higher = more signal.
The target of assay [10] is E3 ubiquitin-protein ligase XIAP (Homo sapiens) (UniProt P98170). The experiment in a line: XIAP binders, primary screen, biophysical, small-molecule microarray, fluorescence 635 nm (AID 1181).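 Further: score merges 667 nm emission and signal to noise over triplicate slides.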 As to conditions: small-molecule microarray binding, higher = more signal.
Chain of E3 ubiquitin-protein ligase XIAP (Homo sapiens) (P98170 whole entry, looked up): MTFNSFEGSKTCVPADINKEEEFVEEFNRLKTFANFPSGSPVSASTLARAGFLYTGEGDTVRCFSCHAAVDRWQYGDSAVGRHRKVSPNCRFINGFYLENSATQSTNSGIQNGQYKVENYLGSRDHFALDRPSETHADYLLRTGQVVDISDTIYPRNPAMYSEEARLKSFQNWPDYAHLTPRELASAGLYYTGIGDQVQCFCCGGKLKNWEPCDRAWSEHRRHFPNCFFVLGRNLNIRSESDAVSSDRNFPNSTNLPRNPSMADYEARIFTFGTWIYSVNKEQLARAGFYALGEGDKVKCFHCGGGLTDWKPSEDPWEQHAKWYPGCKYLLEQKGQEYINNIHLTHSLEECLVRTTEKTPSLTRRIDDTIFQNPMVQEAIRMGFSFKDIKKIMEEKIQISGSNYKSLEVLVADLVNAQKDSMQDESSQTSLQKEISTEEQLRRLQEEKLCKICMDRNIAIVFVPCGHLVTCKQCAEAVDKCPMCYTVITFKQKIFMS
Assay [11] has as its system XIP peptide (Xip251-270) binding. The experiment in a line: small-molecule binders of XIP peptide, primary screen, biochemical, small-molecule microarray, fluorescence 635/667 nm, 0.1 µg/mL protein (AID 1182). As to conditions: fluorescent protein binding, 635 nm, higher = more signal, called active from +8 up or from −8 down.
Another assay concerns XIP peptide (Xip251-270). Kind of assay: small-molecule binders of XIP peptide, primary screen, biochemical, small-molecule microarray, fluorescence 635/667 nm, 0.5 µg/mL protein (AID 1183). Particulars: small-molecule microarray binding, fluorescence 635 nm; higher = more signal.
Assay [12] is described as follows: Plasmodium falciparum growth inhibition, primary screen, strain 3D7, DAPI fluorescence, 100 nL (AID 1184).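 Further: parasites grown inside human red blood cells in medium with human serum.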 As to conditions: P. falciparum 3D7 growth, 3 d, higher = more signal.
Assay [13] concerns the target Homeobox protein Hox-A13 (Mus musculus) (UniProt Q62424). Kind of assay: inhibitors of HoxA13-DNA binding, primary screen, biochemical, fluorescence polarization, labeled oligonucleotide (AID 1185). Particulars: 15 min, higher = more signal, called active from +8 up or from −8 down.
A short description of assay [14]: inhibitors of hydroxyurea-induced Chk1 phosphorylation, primary screen, imaging, HeLa, phospho-Chk1 antibody, percent positive cells (AID 1186). As to conditions: hydroxyurea-induced phospho-Chk1 immunofluorescence imaging, higher = more signal.
Assay [15] can be described thus: inhibitors of hydroxyurea-induced Chk1 phosphorylation, primary screen, imaging, HeLa, phospho-Chk1 nuclear intensity (AID 1187). Particulars: hydroxyurea-induced phospho-Chk1 immunofluorescence imaging, higher = more signal.

Active and inactive are the calls of the source. Unless noted, how the calls were made is not given here.

Chain of Homeobox protein Hox-A13 (Mus musculus) (Q62424 whole entry, looked up): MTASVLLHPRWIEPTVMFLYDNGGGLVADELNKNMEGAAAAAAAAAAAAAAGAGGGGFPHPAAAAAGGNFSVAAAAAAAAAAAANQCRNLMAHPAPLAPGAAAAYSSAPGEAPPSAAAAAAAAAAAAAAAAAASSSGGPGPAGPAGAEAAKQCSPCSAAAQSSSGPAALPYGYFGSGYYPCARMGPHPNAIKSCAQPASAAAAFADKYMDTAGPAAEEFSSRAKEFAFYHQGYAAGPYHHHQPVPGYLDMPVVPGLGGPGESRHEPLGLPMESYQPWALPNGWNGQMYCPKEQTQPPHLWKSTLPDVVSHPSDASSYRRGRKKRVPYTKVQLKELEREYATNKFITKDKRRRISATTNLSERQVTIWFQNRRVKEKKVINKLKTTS
Chain of Dihydroorotate dehydrogenase (quinone), mitochondrial (Plasmodium falciparum (isolate 3D7)) (Q08210 whole entry, looked up): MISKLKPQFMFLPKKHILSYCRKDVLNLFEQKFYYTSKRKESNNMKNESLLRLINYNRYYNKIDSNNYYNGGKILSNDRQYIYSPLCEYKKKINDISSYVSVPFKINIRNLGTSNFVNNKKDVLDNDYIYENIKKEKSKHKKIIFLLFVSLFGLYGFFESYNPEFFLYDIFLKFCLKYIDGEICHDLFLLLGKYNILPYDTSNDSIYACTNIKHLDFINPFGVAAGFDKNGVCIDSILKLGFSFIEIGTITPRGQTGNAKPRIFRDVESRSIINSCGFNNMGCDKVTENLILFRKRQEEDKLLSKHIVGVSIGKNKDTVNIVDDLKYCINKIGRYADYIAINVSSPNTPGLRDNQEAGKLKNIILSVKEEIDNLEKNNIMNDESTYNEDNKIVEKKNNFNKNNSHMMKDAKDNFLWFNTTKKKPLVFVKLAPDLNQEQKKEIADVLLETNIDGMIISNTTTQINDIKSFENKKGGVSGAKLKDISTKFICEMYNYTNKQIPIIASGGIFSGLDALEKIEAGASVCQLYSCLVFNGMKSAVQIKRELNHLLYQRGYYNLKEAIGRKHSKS

As for `CC[C@@H]1[C@@H]2C3C(=O)N(CC)C(=O)C3CC(=O)[C@@H]2[C@H](c2ccc(C)cc2)N1S(=O)(=O)c1ccc(C)cc1` (some centres undefined), the z-score in assay [1] was -0.107; in [2] it was -1.67 (inactive); in [3] it was -1.27 (inactive); in assay [5] it was 0.409 (inactive); in [6], -1.13 (inactive); in assay [7], 0.694 (inactive). In addition, the z-score in assay [8] was 1.26 (inactive); in assay [9], 0.887; in assay [12] it was -0.226; in [13] it was -3.54 (inactive); in assay [14], -1.51 (inactive); in assay [15] it was -1.33 (inactive). Also, the composite z-score in assay [4] was -0.415 (inactive); in assay [10] it was -0.0962; in assay [11] it was -0.363 (inactive); with XIP peptide (Xip251-270) it was 0.73.
As to `COc1ccc(CCNC(=O)[C@@H]2c3ccccc3C(=O)N(Cc3ccccc3C(F)(F)F)[C@H]2c2ccc(CO)cc2)cc1`, the z-score in [1] was 0.743; in [2], 0.415 (inactive); in assay [3], 0.711 (inactive); in assay [5] it was -0.77 (inactive); in [6], 1.51 (inactive); in [7] it was 0.709 (inactive). Moreover, the z-score is 0.633 (inactive) in [8]; 0.837 in assay [9]; -0.756 in assay [12]; -3.85 (inactive) in assay [13]; 0.239 (inactive) in assay [14]; 0.61 (inactive) in assay [15]. Also, the composite z-score was 0.717 (inactive) in assay [4], 0.0819 in assay [10], -0.251 (inactive) in assay [11] and 0.766 in the assay on XIP peptide (Xip251-270).
For the compound `O=C(O)[C@@]1(Cc2ccccc2)COC(c2ccc(OCCCO)cc2)=N1`, the z-score in assay [1] was 0.0838; in [2] it was 1.02 (inactive); in assay [3], 0.296 (inactive); in [5], 0.274 (inactive); in assay [6] it was 1.4 (inactive); in [7], 1.58 (inactive). In addition, the z-score in assay [8] is 0.466 (inactive); in assay [9] it was 0.318; in assay [12], -0.0272; in assay [13] it was -1.29 (inactive); in assay [14], -0.0393 (inactive); in assay [15], 0.204 (inactive). For the same compound, the composite z-score is 1.75 (inactive) in assay [4], 0.33 in assay [10], -0.781 (inactive) in assay [11] and -0.486 in the assay on XIP peptide (Xip251-270).
For `C=CCOC(=O)[C@H]1[C@@H]2C(=O)O[C@@H](c3ccccc3)[C@@H](c3ccccc3)N2[C@@H](c2ccc(OCCOC(=O)[C@H]3C[C@H]4C(=O)N[C@@H](CCCCN(C)C)C(=O)N4[C@H]3c3ccc(O)cc3)cc2)[C@]12C(=O)Nc1ccccc12`, the z-score was 0.569 in [1]; -2.35 (inactive) in assay [2]; 0.95 (inactive) in assay [3]; -0.723 (inactive) in assay [5]; 0.719 (inactive) in assay [6]; 0.172 (inactive) in [7]. The z-score in assay [8] was -0.739 (inactive); in [9] it was 0.828; in assay [12], -0.216; in assay [13] it was 4.13 (inactive); in [14] it was -0.685 (inactive); in assay [15], -0.308 (inactive). Further, the composite z-score in assay [4] is 0.279 (inactive); in [10], 0.0425; in assay [11], 0.275 (inactive); with XIP peptide (Xip251-270), 0.582.
Turning to `O=C1c2ccccc2[C@](Cc2ccccc2I)(C(=O)NC2CC2)[C@H](c2ccc(CO)cc2)N1Cc1ccccc1Cl`, the z-score in assay [1] is 0.197; in assay [2] it was 0.504 (inactive); in assay [3] it was -0.405 (inactive); in [5], 0.925 (inactive); in [6] it was 1.9 (inactive); in [7], 0.258 (inactive). Moreover, the z-score in assay [8] is -0.507 (inactive); in assay [9], -0.506; in assay [12], -1.03; in [13], -4.21 (inactive); in [14] it was 0.129 (inactive); in [15], -0.341 (inactive). Also, the composite z-score in assay [4] is 0.37 (inactive); in assay [10], 0.0432; in assay [11] it was 1.33 (inactive); with XIP peptide (Xip251-270), -0.154.
For the compound `COC(=O)C(CC#Cc1ccc2c(c1)[C@]1(C(=O)N2)[C@H](c2ccc(O)cc2)N2[C@H](c3ccccc3)[C@H](c3ccccc3)OC(=O)[C@H]2[C@@H]1C(=O)O)C(=O)OC`, the z-score in assay [1] is 0.464; in [2], 0.338 (inactive); in [3] it was -0.134 (inactive); in assay [5] it was 0.875 (inactive); in assay [6] it was -0.316 (inactive); in assay [7], -0.0388 (inactive). In addition, the z-score in assay [8] is -0.286 (inactive); in assay [9], -0.0316; in assay [12], -0.102; in assay [13], -6.45 (inactive); in assay [14], 0.223 (inactive); in [15], -0.31 (inactive). Moreover, the composite z-score is -1.59 (inactive) in [4], -0.374 in [10], -0.173 (inactive) in assay [11] and 0.665 in the assay on XIP peptide (Xip251-270).
With `OCCCC1=CC(c2cccs2)N(Cc2cccc(OC(F)(F)F)c2)CC1` (centres undefined), the z-score in assay [1] was -0.505; in assay [2], -4.17 (inactive); in [3], -0.656 (inactive); in assay [5], -0.341 (inactive); in assay [6], -0.54 (inactive); in assay [7], 0.0886 (inactive). Also, the z-score in assay [8] is -0.573 (inactive); in [9], -0.175; in assay [12], -0.717; in assay [13], -2.9 (inactive); in assay [14], 0.439 (inactive); in [15], 0.513 (inactive). For the same compound, the composite z-score in assay [4] was -1.3 (inactive); in assay [10], 0.282; in assay [11], -0.512 (inactive); in the assay with XIP peptide (Xip251-270), 0.754.
For `C[C@]12C(=O)N(CCCO)[C@@H]3C(=O)N(c4ccc(Cl)cc4)CC=CC31O[C@@H]1/C=C\CCCOC(=O)C12` (some centres undefined), the z-score in assay [1] was -0.468; in assay [2], -0.0146 (inactive); in assay [3], -0.291 (inactive); in assay [5], -0.553 (inactive); in assay [6] it was -0.965 (inactive); in assay [7] it was -0.477 (inactive). For the same compound, the z-score is -0.464 (inactive) in assay [8]; -0.217 in [9]; 0.571 in [12]; -6.08 (inactive) in [13]; -0.647 (inactive) in [14]; -0.0294 (inactive) in assay [15]. The composite z-score in [4] is 0.0021 (inactive); in [10] it was 0.734; in assay [11], -0.232 (inactive); in the assay with XIP peptide (Xip251-270) it was -0.271.
Turning to `CC(C)C[C@@H]1NC(=O)[C@@H]2C[C@H](C(=O)NCc3ccc(F)cc3)[C@H](c3ccc(O)cc3)N2C1=O`, the z-score in assay [1] was -1.5; in assay [2] it was 0.0288 (inactive); in [3], 0.429 (inactive); in assay [5] it was 0.891 (inactive); in [6], -0.647 (inactive); in assay [7] it was -0.52 (inactive). In addition, the z-score in assay [8] was -1.2 (inactive); in [9] it was 0.734; in assay [12], -0.395; in [13], -1.41 (inactive); in assay [14] it was 0.13 (inactive); in [15], 0.0555 (inactive). Besides, the composite z-score in [4] was -1.36 (inactive); in [10], 0.222; in assay [11], 0.8 (inactive); in the assay on XIP peptide (Xip251-270), 0.655.

These data come from PubChem BioAssay.
